Source: PubChem BioAssay (National Center for Advancing Translational Sciences (NCATS))
DRD3 agonist: activates the human D3 dopamine receptor; P35462; D3R DiscoveRx beta-arrestin cells, luminescence, 90 min; max activation, %; 410,000 compounds, 0.58% hits; in the data active means max activation above about 30%; further: 0% is about no effect
Target sequence (P35462 whole entry, looked up): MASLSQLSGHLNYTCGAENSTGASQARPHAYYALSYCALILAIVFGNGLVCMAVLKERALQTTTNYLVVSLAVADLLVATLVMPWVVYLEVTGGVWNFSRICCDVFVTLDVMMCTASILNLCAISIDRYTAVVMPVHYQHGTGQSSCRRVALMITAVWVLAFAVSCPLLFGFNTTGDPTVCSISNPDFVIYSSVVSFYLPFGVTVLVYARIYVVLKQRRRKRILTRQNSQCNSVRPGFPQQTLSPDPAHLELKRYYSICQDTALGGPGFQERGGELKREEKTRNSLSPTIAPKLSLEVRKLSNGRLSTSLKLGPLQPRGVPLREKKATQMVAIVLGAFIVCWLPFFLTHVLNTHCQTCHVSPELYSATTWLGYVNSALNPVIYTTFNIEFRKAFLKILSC
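Agonist-mode cell screen: cells plated at 1500/well and incubated overnight at 37 °C, then exposed to library compounds for 90 min at 37 °C. Detection reagent was added for 30–60 min at room temperature, and luminescence was read.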
DT40 TDP1 no CPT: qHTS for Inhibitors of human tyrosyl-DNA phosphodiesterase 1 (TDP1): qHTS in cells in absence of CPT. Potency, µM (highest dose often 46.2 µM), for the others: at the top dose activity change, negative = growth inhibition, actives largely listed as inhibitors. DT40 Tdp1-/- hTDP1 cells, no CPT, ATP luminescence, 48 h. 420,000 compounds, 15% hits. AID 686978, 2013; further: potency means the concentration at half of the fitted maximal effect; on the % scale 0 is the no-effect control and ±100 the full control effect; nearly all actives have a fitted effect of over 55% in size
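Growth of hTDP1-complemented DT40 Tdp1-knockout cells is measured by ATP luminescence after at least 48 hr compound exposure at 37 °C, with DMSO substituting for the 20 nM CPT used in the parallel screen.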
ClpP mod: qHTS Assay for Activators of ClpP; ATP-dependent Clp protease proteolytic subunit (Bacillus subtilis (strain 168)), P80244; purified B. subtilis ClpP, FRET peptide cleavage, 20 min; Potency, µM (doses to about 57.5 µM), for the others: at the highest dose activity change, negative = active; 340,000 compounds, 1.9% hits; AID 651965, 2013; active means well fitted falling curve with a large enough effect; inconclusive means small, poorly fitted or top-dose-only effect; inactive means no such curve, though single readings can be large or run the other way; further: potency means the concentration at half of the fitted maximal effect; the source files actives as falling curves though it sought activators and does not explain the sign; nearly all actives have a fitted effect of over 65% in size
Target sequence (P80244 whole entry, looked up): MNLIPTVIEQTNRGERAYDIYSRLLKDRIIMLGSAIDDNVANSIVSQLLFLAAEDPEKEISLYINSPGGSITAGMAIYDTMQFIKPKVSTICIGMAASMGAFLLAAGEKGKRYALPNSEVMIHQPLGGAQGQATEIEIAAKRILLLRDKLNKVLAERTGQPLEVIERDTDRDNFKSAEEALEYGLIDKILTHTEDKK
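Buffer: 100 mM Tris/HCl pH8, 100 mM KCl, 0.05% low protease BSA, 2.5% glycerol, 0.01% Tween-20. ClpP 10 microg/mL final; 20 min RT; delta FRET normalized to ADEP and DMSO controls.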
D3 antag: antagonists of human D3 dopamine receptor. P35462. D3R cells, DiscoveRx beta-arrestin luminescence, antagonist mode; active compounds read low. max response, negative = inhibition, %. 360,000 compounds, 2.5% hits. AID 652054; in the data active means max response below about -50%; inconclusive means no clear call, values can overlap the other calls; further: on the % scale 0 is the no-effect control and ±100 the full control effect
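Cells plated overnight at 1500 cells/well, then exposed to library compounds with dopamine controls for 90 minutes at 37 degrees C. DiscoveRx reagent added for 30–60 minutes at room temperature; luminescence read, quantitative HTS format.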
IL1B secr inh: inflammasome signaling inhibition, IL-1 beta readout; THP-1 LPS/ATP IL-1B secretion, AlphaLISA, 16 h; active compounds read low; activity change, % at 57.5 µM; 360,000 compounds, 4.7% hits; AID 743279; in the data active means activity change below about -50%; inconclusive means mostly about -30% to -49%; further: on the % scale 0 is the no-effect control and ±100 the full control effect
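Secreted IL-1B measured by AlphaLISA bead assay after 16 h compound exposure of THP-1 cells; compounds (final up to 57.5 uM) added 1 h before LPS (250 ng/mL) and ATP (1.25 mM) stimulation; lower signal means less secretion.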
TDP1 cell CPT: growth inhibition of DT40 Tdp1-/-;hTDP1 cells with camptothecin (screen for TDP1 inhibitors) | 420,000 compounds, 12% hits | Potency, µM (highest dose often 46.2 µM), for inactives: at the top dose activity change, negative = growth inhibition, most hits filed as inhibitors | chicken DT40 Tdp1-/-;hTDP1 cells + 20 nM CPT, ATP luminescence, 48 h; further: potency means the concentration at half of the fitted maximal effect; on the % scale 0 is the no-effect control and ±100 the full control effect; nearly all actives have a fitted effect of over 55% in size
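Chicken DT40 Tdp1-/- cells stably complemented with human TDP1 were seeded at 400 cells/well in medium containing 20 nM camptothecin, exposed to pin-transferred compounds, and grown at 37 °C for at least 48 hr. Viability was read as ATP luminescence.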
* marks the source's active call; other numbers are inactive results; ? = inconclusive; · = not tested or not shown; [ ] = remark or other dose. Sampled rows, rich in hits. Any-hit rate of the full collection: about 21%. Unless noted, the call rests on the fitted dose curve; in most records, active means well fitted inhibition curve with a large enough effect; inconclusive means small, poorly fitted or top-dose-only effect; inactive means flat fitted curve, though single readings scatter.

SMILES	DRD3 agonist	DT40 TDP1 no CPT	ClpP mod	D3 antag	IL1B secr inh	TDP1 cell CPT
O=C(NCc1cccc(Br)c1)C1CC(c2ccc(C(F)(F)F)cc2)=NO1 (configuration not stated)	-0.2	?	2.2%	12.5	13.3	?
Cc1cc(C)c(S(=O)(=O)/N=C2/C=C(SCC(=O)O)C(=O)c3ccccc32)cc1C	-1.3	1.84µM*	·	?	?	1.84µM*
CCCC1(c2ccccc2)NC(=O)N(CC(=O)NCc2ccc(OC)cc2)C1=O (configuration not stated)	-1.9	18.2%	1.8%	9.6	-12.3	-8.2%
CC(=O)c1cccc(NC(=O)Cn2cnc(S(=O)(=O)N3CCOCC3)c2)c1	1.2	13.6%	-0.9%	1.3	6.8	-10.9%
COCCN=c1scc(-c2cc(OC)ccc2OC)n1/N=C/c1c[nH]c2ccccc12	4.3	?	-5.9%	6.1	-50.2*	?
Nc1nc(-c2ccccc2)c(C(=O)Nc2ccccc2)s1	-3.2	?	1.2%	-22.9	-17.7	-9.3%
C(=N\Nc1nc2ccccc2[nH]1)/c1cccc2nccnc12	11.4	4.11µM*	·	27.1	·	2.91µM*
CCOc1ccc(OC(=O)c2c(-c3ccccc3Cl)noc2C)cc1	7.2	20.6µM*	1.1%	·	·	?
Cc1ccc(NC(=O)CSc2nnc(-c3ccncc3)s2)cc1	-6.2	-27.0%	·	1.0	-5.9	-11.3%
Cc1ccccc1NS(=O)(=O)c1cc2c(cc1C)N(C)CCO2	0.0	?	-1.1%	-10.3	16.0	-21.4%
c1ccc(Sc2cccc3ccccc23)c(CNC2=NCCN2)c1	-17.5	11.6µM*	3.16µM*	-21.2	?	13µM*
Cc1ccccc1-c1nc(CN2CCC(C(=O)NCc3ccc(F)cc3)CC2)c(C)o1	-6.2	20.6µM*	-6.6%	·	·	16.4µM*
Cc1ccc(NC(=O)C2CC(=O)Nc3nncn32)cc1 (configuration not stated)	-1.6	-23.7%	-0.9%	3.6	1.2	1.9%
Cc1cccc(N2CCN(C(=O)C3CCN(C(=O)c4cc5sccc5n4C)CC3)CC2)c1C	2.4	8.2µM*	-4.1%	·	·	11.6µM*
O=c1c2ccccc2nc(/C=C/c2ccc([N+](=O)[O-])cc2)n1CCCO	4.0	20.6µM*	?	3.2	·	?
O=S(=O)(c1ccccc1)N1CCCCC1CCc1ccccc1 (configuration not stated)	1.0	13µM*	0.9%	-11.3	-28.8	?
O=S(=O)(NCc1ccc2c(c1)OCO2)c1cccc(F)c1	4.7	-26.6%	28.2µM*	7.1	7.4	12.3%
Cc1sc2ncn(CC(=O)N3CCN(c4ccc(F)cc4)CC3)c(=O)c2c1S(=O)(=O)N1CCCCC1	7.4	16.4µM*	1.5%	·	·	16.4µM*
C[C@@H]1CCCCO[C@H](CN(C)Cc2ccc3c(c2)OCO3)[C@H](C)CN([C@@H](C)CO)C(=O)c2cc(NC(=O)c3ccccc3)ccc2O1	-10.8	20.6µM*	-4.9%	?	-14.4	25.9µM*
Cc1cccc(S(=O)Cc2ccc(C(=O)NC3CCCCCC3)o2)c1 (configuration not stated)	0.6	?	-1.1%	·	·	11.6µM*
CS(=O)(=O)N1CCc2cc(S(=O)(=O)Nc3ccc4c(c3)OCCO4)ccc21	7.5	8.2µM*	0.2%	8.3	-21.6	11.6µM*
CN(C)c1ccc(S(=O)(=O)N2CCC(Cc3ccccc3)CC2)cn1	-5.5	?	?	11.2	25.5	?
COc1ccccc1NS(=O)(=O)c1ccc(C(=O)NCC(c2ccc(F)cc2)N2CCOCC2)cc1 (configuration not stated)	0.0	-42.7%	-0.2%	3.8	17.2	?
NNC(=O)c1sc(-c2ccc(Cl)cc2)cc1N	-6.5	-7.2%	·	9.7	-77.6*	-11.3%
CCCCC[C@H](O)/C=C/C=C\C=C\C=C\[C@@H](O)[C@@H](O)CCCC(=O)O	·	0.2%[0.628 µM]	·	·	·	-1.7%[0.628 µM]
SMILES	DRD3 agonist	DT40 TDP1 no CPT	ClpP mod	D3 antag	IL1B secr inh	TDP1 cell CPT
CC(NC(=O)CSc1cccc(C(F)(F)F)c1)c1ccccc1 (configuration not stated)	-1.3	?	-0.4%	6.7	6.4	?
COc1ccc(OCC(O)Cn2c(NCCO)nc3c2c(=O)n(C)c(=O)n3C)cc1 (configuration not stated)	-10.1	10.3µM*	-3.9%	·	·	9.2µM*
Cc1n[nH]c(=O)nc1N1CCc2ccccc2C1	-4.4	18.4µM*	-1.3%	31.9	3.0	-3.5%
N#Cc1cccc(-c2nc(Nc3ccccc3)c3ccccc3n2)c1	·	-12.9%	·	·	·	0.3%
COc1ccc(-c2nc3ccccc3o2)cc1NC(=O)c1cc(Br)ccc1OC	5.0	8.7%	-20.6%	·	·	12.9%
CCc1nc2c(OCc3ccc(Cl)cc3)cccn2c1N(C=O)Cc1ccccc1	-7.0	23.1µM*	0.3%	-19.0	-13.6	?
CC(C)CN1C(=O)C(=O)N(CC(=O)N(C)CC(=O)Nc2ccc(F)cc2)C1=O	2.3	-12.7%	-0.6%	4.0	24.0	4.4%
CCOC1=C2CN(S(=O)(=O)c3ccc(C)cc3)C(c3cccc(Cl)c3)CC2N(S(=O)(=O)c2ccc(Cl)cc2)C(c2ccccc2)C1 (configuration not stated)	4.3	?	0.1%	8.7	13.3	?
O=C(Cn1c(=O)n(Cc2ccco2)c(=O)c2c3c(sc21)CCCC3)Nc1ccccc1	-0.9	?	0.7%	-23.3	-17.7	?
Cc1cccc(N2CCN(C(=O)CNC(=O)c3cccc([N+](=O)[O-])c3)CC2)c1C	13.1	18.4µM*	·	4.5	-8.5	?
Cc1ccc([N+](=O)[O-])cc1S(=O)(=O)NCCc1c(C)[nH]c2ccccc12	1.1	-6.5%	0.7%	-5.4	-8.4	1.1%
CCCN1C(=O)/C(=C/c2ccc(C)s2)SC1=Nc1ccc(OC)cc1	-9.9	?	1.1%	-27.2	-11.1	?
